About 17,000 (4.7%) of roughly 360,000 compounds were called active. Another 5% or so got no clear call; they are omitted. Cut-off read from the data, not from the text of the source: active = activity change below about -50%; inconclusive = mostly about -30% to -49%; inactive = weaker than that. What follows is part of a selection rich in actives, with near analogues and random picks from the rest.
Assay: qHTS for Inhibitors of Inflammasome Signaling: IL-1-beta AlphaLISA Primary Screen
Settings: THP-1 LPS/ATP IL-1B secretion, 16 h; at 57.5 µM, stronger effect = lower value
Excerpt: Inflammasomes are a set of intracellular multi-protein complexes that enable autocatalytic activation of inflammatory caspases and drive the innate immune response to counter harmful agents. […] A qHTS assay, based on AlphaLISA technology, was developed to screen the Molecular Libraries Small Molecule Repository (MLSMR) to look for novel inflammasome inhibitors. The assay detects IL-1B using AlphaLISA anti-IL-1B acceptor and donor beads. A decreased emission signal, indicating reduced IL-1B secretion, is the desired outcome for this assay. NIH Chemical Genomics Center [NCGC] NIH Molecular Libraries Probe Centers Network [MLPCN] MLPCN Grant: MH095513 Assay Provider: Shyam Biswal Ph.D., Johns Hopkins University Immunity. 2012 Jul 27;37(1):85-95. PMID: 22819042 [2] Curr Pharm Des. 2012;18(16):2320-8. PMID: 22390695
Three microliters containing 3000 THP-1 cells were dispensed into the wells of solid, white, tissue culture treated Greiner 1,536-well plates. Library compounds and positive control, Glyburide, were pin-transferred (23 nL) by a Kalypsys pin-tool equipped with a 1,536-pin array, resulting in final compound concentration ranges of 2.5 nM to 57.5 uM. After 1 hr of cell culture incubation (37 °C, 5% CO2), 1 microL of 1 microg/mL lipopolysaccharide (250 ng/mL, final) and 5 mM ATP (1.25 mM, final) were added to stimulate the cells. After 16 hr of cell culture incubation with the compounds, 1.5 uL of anti-IL-1B acceptor beads (6 ug/mL, final) and biotinylated antibody (0.6 nM, final) were added to the plate, followed by a 1 hr incubation at ambient temperature. To detect the secreted IL-1B, 1.5 uL of AlphaLISA SA-Donor beads (24 ug/mL, final) were added, followed by 30 min of incubation in the dark at ambient temperature. The AlphaLISA signal was read by a PerkinElmer EnVision plate reader with an ultrasensitive luminescence detector and 1536 Plate HTS AlphaScreen aperture (excitation of 680nm and emission of 615nm).
% is set by controls: 0 for no effect and ±100 for the full control effect.

Activity change, active:
CC(=O)N1CC(C)c2scc(C)[n+]2-c2ccccc21 (stereo not drawn) -71.4%
CC(C)CC[n+]1ccn(C2=C([O-])c3ccccc3C(=O)/C2=N\S(=O)(=O)c2ccccc2)c1 -50.7%
NC(=O)COC(=O)/C=C/c1ccc2ccccc2n1 -101%
CCN(C(=O)COC(=O)c1cc(NS(=O)(=O)c2ccc(Cl)c([N+](=O)[O-])c2)ccc1O)C1CCCCC1 -98.5%
N=c1n(Cc2ccc(Cl)cc2)c2ccccc2n1CC(O)c1ccco1 (stereo not drawn) -59.8%
CC(NCc1ccccc1OC1CCCC1)c1ccccc1 (stereo not drawn) -82.2%
COc1ccc2cc1Oc1ccc(cc1)C[C@H]1c3cc(c(OC)cc3CCN1C)Oc1c(O)c(OC)cc3c1[C@H](C2)N(C)CC3 -107%
CSc1cccc(NC(=S)N(C(C)C)C(C)c2ccccn2)c1 (stereo not drawn) -98.3%
CCCCCCCCCCCCN1C(=O)CSC1c1cccnc1 (stereo not drawn) -56.2%

Activity change, inactive:
O=C(NC1CC1)C(Cc1ccccc1)NS(=O)(=O)c1ccccc1F (stereo not drawn) 20.4%
NS(=O)(=O)c1ccc(CNC(=O)c2cnccn2)cc1 2.67%
Cc1cc(C)cc(C(=O)N2CCN=C2SCc2ccc([N+](=O)[O-])cc2)c1 7.28%
CC(CCc1ccccc1)NC(=O)c1cnc(Cl)c(Cl)c1 (stereo not drawn) 12.3%
Cc1ccc(C(CNC(=O)Nc2cccc(C)c2)N2CCN(C)CC2)cc1 (stereo not drawn) -20.1%
Cc1ccc(CNC(=O)C(=O)c2cn(CC(=O)N3CCOCC3)c3ccccc23)cc1 -24.4%
CC(C)(C)c1ccc(Cn2nnc3c(=O)[nH]c(C4CCCN(C(=O)c5ccco5)C4)nc32)cc1 (stereo not drawn) -12.5%
CC1CC(C)CN(c2ccc(S(=O)(=O)N3CCOCC3)cc2)C1 (stereo not drawn) -9.62%
O=C(Nc1cccc(C(=O)O)c1)/C(=C\c1ccccc1)NC(=O)c1ccc(Br)o1 -24.2%
CC1(C(=O)Nc2ccccc2Br)CCN1C(=O)CC1CC1 (stereo not drawn) 13.2%
CCOC(=O)c1cc(-c2sc(NC(=O)c3ccccc3)nc2C)n(Cc2ccccc2)n1 -3.85%
COc1ccc(C(=O)COC(=O)CN2C(=O)C3CC=CCC3C2=O)c(OC)c1 (stereo not drawn) -15.2%
COc1ccc(C(=O)C2CCCN(Cc3ccc4nonc4c3)C2)c(C)c1 (stereo not drawn) -3.49%
CCOc1ccc(NC(=O)c2ccccc2NS(C)(=O)=O)cc1 -7.57%
Cc1noc(C)c1COc1ccc(C(=O)NCCOc2ccccc2)cc1 -10.6%
Cc1ccc(-c2nc3c(C)cc(Br)cn3c2Cc2ccccc2)cc1 58%
CC1CCCC(NC(=O)c2cccc(N3CCCC3=O)c2)C1C (stereo not drawn) 9.06%
Cc1onc(-c2ccccc2)c1-c1nnc(COC(=O)c2ccc(N(C)C)cc2)o1 21.8%
Cc1nc2nc(C)c(CCC(=O)N3CCN(c4ccccc4)CC3)c(C)n2n1 -17.6%
S=C(Nc1ccc(Cl)cc1Cl)N1CCCC1 -2.45%
CCN(CCn1cccn1)Cc1nc(-c2ccc(C(=O)OC)cc2)no1 81.6%
O=C(NCCOc1ccccc1Cl)C(=O)Nc1ccccc1
O=C(NCc1ccccc1)C1=C[C@H](C2CC2)C[C@H](OCc2ccc(CO)cc2)O1 -25.1%
Cc1cccc(NC(=O)c2sc3nc(N4CCOCC4)c4c(c3c2N)CCCC4)c1 11.3%
Cc1c(OC(C)C(=O)N[C@@H](Cc2ccccc2)C(=O)O)ccc2c3c(c(=O)oc12)CCCC3 (stereo partly drawn) 11.6%
O=C(Nc1cccc(Br)c1)c1ccc2snnc2c1 -14.1%
C[C@@H]1CN([C@H](C)CO)S(=O)(=O)c2ccc(C#CC3CCCCC3)cc2O[C@H]1CN(C)C(=O)Cc1ccncc1 -1.14%
O=C(N[C@H]1CC[C@H](CC(=O)N2CCCCC2)O[C@@H]1CO)c1cccc(F)c1 34.1%
O=C(CCCN1C(=O)C(c2ccccc2)Oc2cccnc21)Nc1ccccc1Br (stereo not drawn) -9.67%
Cc1ccc(S(=O)(=O)N2CCCCC2)cc1NC(=O)CCNC(=O)c1ccccc1Cl 10.9%
O=S(=O)(Cc1ccc(Cl)cc1Cl)c1ccc(Cl)cc1 -1.43%
COc1ccc2sc(-c3ccc(N(C)C)cc3)c(C#CCO)c2c1 -3.05%
CCCCNS(=O)(=O)CCNCc1ccccc1OC 3.56%
CC(C)N1C(=O)c2ccccc2NC(=O)C1C(=O)NCc1cccs1 (stereo not drawn) 0%
CC(=O)Nc1cccc(-c2ccnc3c2CC(C)(C(=O)NCc2ccco2)O3)c1 (stereo not drawn) 78.5%
Cc1ccc(C)n1NC(=O)c1ccc([N+](=O)[O-])cc1 -5.32%
Cn1c(NCc2cccnc2)nc2cc(-c3ccc(F)cc3)sc2c1=O 4.79%
COc1cc2c(cc1CNC[C@H]1O[C@@H](n3cnc(C(N)=O)n3)[C@H](O)[C@@H]1O)OCO2 3.97%
CC(C)(C)Nc1nc(-c2ccccn2)nc2ccccc12 -9.69%
CCCCCCSc1ccc([C@@H]2[C@H]3C(=O)N(CC)C(=O)[C@H]3[C@]3(C(=O)OC)CCCCN23)cc1 144%
CCCCN1C(=O)C(CC(=O)NCc2cccs2)CC(C(=O)N2CCCCCC2)=C1C (stereo not drawn) 7%
CCOc1ccccc1Oc1cn[nH]c1-c1ccc(OC)cc1O 18.7%
COc1ccc(Cl)cc1C=CC=NNC(=O)c1ccncc1 -5.27%
COc1ccccc1Cc1c(-c2ccc(Cl)cc2)nc2c3ccccc3ccn12 4.19%

Reference: PubChem BioAssay AID743279 (National Center for Advancing Translational Sciences (NCATS), 2014)
